Only some compounds are listed: those with a hit (about 3.1% of all), similar ones and a draw of the others.
Mot1-301 SUMO = blocks SUMOylation pathway, rescuing yeast Mot1-301 growth; AID 2716; growth rescue, % at 18.8 µM; S. cerevisiae Mot1-301 growth rescue, ATP luminescence, 38.5C; percent above DMSO median, 100 means doubled; 320,000 tested, 1% active;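 active means every valid replicate shows activation above 250% relative to neutral control wells; inactive means the rest, any valid replicate at or below 250%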;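 further: OY570 slx delta 5 strain wells were the positive control but not used for scaling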
FAS-TE inh = blocks the thioesterase domain of human fatty acid synthase. P49327. recombinant FAS-TE, OMFH fluorogenic substrate, fluorescence endpoint. inhibition, % at 15 µM. 360,000 tested, 0.67% active;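 active means compounds whose normalised, plate-corrected inhibition of enzyme fluorescence in the single-dose primary screen is 50% or more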;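 further: 0% = DMSO with enzyme and 100% = substrate without enzyme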
Calb FLC = C. albicans growth modulation with fluconazole; C. albicans CaCi-2 (fluconazole-resistant clinical isolate) + fluconazole, Alamar Blue growth, 48 h; growth inhibition, % (concentration not given with the values); 300,000 tested, 0.57% active; AID 1979;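 active means growth inhibition above about 58% in most replicates, limit read from the data, passing the limit was not always enough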;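 further: all wells also contain fluconazole at 8 µg/ml as a sub-toxic cotreatment; 0% = median of DMSO wells and 100% = median of geldanamycin control wells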
NadD block = inhibitors of Staphylococcus aureus NadD; inhibition, % at 20 µM; 360,000 tested, 0.78% active; AID 602399; purified NadD enzyme, colorimetric absorbance read-out; in the data active means inhibition above about 26%
ATG4B inhibitor = inhibitors of human ATG4B cysteine protease; ATG4B cleavage of LC3-PLA2, NBD-HPC fluorescence, 1 h; Q9Y4P1; AID 504462; 340,000 tested, 0.51% active; inhibition, % at 8.33 µM; in the data active means inhibition above about 40%
Numbers without * were called inactive; ? = inconclusive; . = not tested or not shown; + = active, no number.

SMILES | Mot1-301 SUMO | FAS-TE inh | Calb FLC | NadD block | ATG4B inhibitor
O=C(O)c1cccc(Nc2nc(-c3ccc([N+](=O)[O-])cc3)nc3ccccc23)c1 | 0 | 28 | 0 | 4 | 7
O=C(O)CCCN1C(=O)/C(=C\c2ccccc2OCc2ccccc2)SC1=S | 20 | 20 | 4 | 5 | 36
CCOc1ccccc1CNC(=O)Cn1ccc2cc(S(=O)(=O)N3CCCC3)ccc21 | 8 | 2 | -20 | -2 | -3
CCN(CC)c1ccc(-c2nn3c(-c4n[nH]c5c4CCC5)nnc3s2)cc1 | -6 | -26 | -11 | 54* | 6
Cc1noc(C)c1NC(=O)N(C)C[C@H]1Oc2c(NC(=O)Nc3ccc(C(F)(F)F)cc3)cccc2C(=O)N([C@H](C)CO)C[C@@H]1C | -6 | 23 | . | -6 | -9
CC(Sc1nnc(Nc2ccccc2)s1)C(=O)Nc1nc(-c2ccccc2)cs1 (configuration not stated) | 11 | 25 | -2 | 23 | -18
CCC(C(=O)O)n1nnc(-c2ccc(OCc3ccccc3)c(OC)c2)n1 (configuration not stated) | 5 | . | -2 | . | .
Cc1[nH]n(-c2ccccc2)c(=O)c1/C=N/Nc1nncc(-c2ccccc2)n1 | 8 | 5 | 105* | 16 | -30
CC(Nc1ncnc2ccccc12)c1ccccc1 (configuration not stated) | -32 | -2 | 76* | -12 | 8
COc1ccc(/C=C2/SC(=S)N(c3ccc(S(=O)(=O)Nc4nccs4)cc3)C2=O)cc1 | 15 | 3 | 4 | 56* | -2
O=C(NCC1CCCO1)/C(=C\c1ccc(Cl)cc1)NC(=O)c1ccccc1 (configuration not stated) | -2 | -9 | -2 | -3 | 3
O=C(NNC(=O)C1C2CCC(C2)C1C(=O)O)c1ccc(Br)o1 (configuration not stated) | -13 | . | 100* | . | .
COc1ccc(OCCN2CCC(C(=O)NC(C)c3cccc4ccccc34)CC2)cc1 (configuration not stated) | . | -3 | . | -5 | .
CCOc1ccc(-c2cc(C(=O)NCC3CCCO3)c3ccccc3n2)cc1 (configuration not stated) | 352* | 2 | 12 | -2 | 6
CCCCCCSc1nnc2[nH]c(=O)cc(N)n12 | 7 | -13 | 94* | -3 | 2
O=C(N/N=C/c1ccc[nH]1)c1cc2ccccc2cc1O | -22 | 0 | ? | 11 | -11
O=C1N=C(N2CCOCC2)SC1=Cc1ccco1 | . | -7 | . | 2 | -2
COc1ccc(NC(=O)C2c3ccccc3OCC(=O)N2C2CC2)cc1 (configuration not stated) | . | -11 | . | 4 | .
O=C(NCc1cc([N+](=O)[O-])ccc1O)c1cccnc1Sc1ccccc1Cl | 109 | -3 | 86* | 0 | 3
Cc1ccc(NC(=O)COC(=O)CN2CCSC2=O)cc1Cl | . | -3 | . | 3 | .
CCCCCc1ccc(OCCCC[n+]2ccc(C)cc2)c(CCCCC)c1 | 68 | -18 | 98* | 5 | 16
O=C(Nc1nc2c(Cl)cccc2s1)c1ccc([N+](=O)[O-])o1 | -20 | 45 | -2 | -1 | -12
CN(C)C1CN(Cc2cn(Cc3ccc(F)cc3)nn2)S(=O)(=O)C1 (configuration not stated) | . | -11 | . | -1 | .
COc1cc(C[C@@H](C)[C@@H](C)Cc2ccc(O)c(OC)c2)ccc1O | 20 | 13 | . | -5 | -10
O=C(CCC1CCCCC1)Nc1nncs1 | 2 | -1 | 6 | -4 | -6
SMILES | Mot1-301 SUMO | FAS-TE inh | Calb FLC | NadD block | ATG4B inhibitor
Cc1c(Br)c(O)c(Br)c(O)c1/C=N/n1c(-c2ccccc2)n[nH]c1=S | 2 | 0 | 20 | 1 | 69*
O=C1CCCN2N=C(SCC(=O)N3N=C(c4ccc(Br)cc4)CC3c3ccc(F)cc3)SC2=N1 (configuration not stated) | -6 | 45 | 12 | 6 | -2
COCCCNCCOc1ccc(C(C)(C)c2ccccc2)cc1 | 824* | -10 | -15 | -4 | 7
O=C(N/N=C/c1cc([N+](=O)[O-])ccc1O)c1cc(-c2ccccc2)nc2ccccc12 | 329 | 36 | -14 | 31* | 4
CN(CCCNC(=O)CCCOc1cc(=O)n(C)c2ccccc12)Cc1ccccc1 | -12 | -1 | 116* | -4 | -6
O=C1c2ccccc2C(=O)N1CCc1c(-c2ccccc2)[nH]c2ccccc12 | . | 32 | . | 1 | 15
CCc1nnc(NS(=O)(=O)c2ccc(NC(=S)NC(=O)/C=C/c3ccc(C(C)C)cc3)cc2)s1 | -12 | 51* | -3 | 69* | 33
C/C(=N\NC(=S)Nc1c(C)cccc1C)c1cc2ccccc2o1 | 322* | 5 | 7 | 10 | -17
CN1C(=O)/C(=C/c2ccc(C(=O)Nc3ccc(O)cc3C(=O)O)cc2)SC1=S | -41 | 17 | 0 | 40* | 0
COC(=O)C1=C(C)NC(=O)/C1=C\c1cc(C)n(-c2cccc(C)c2)c1C | . | 7 | 19 | 32* | -2
CCC1=Nc2cc(C(=O)NCc3ccco3)ccc2Sc2ccc(C)cc21 | -7 | 12 | 27 | 5 | 51*
CC(C)c1noc2ncc(C(=O)c3cc(Cl)cc(Cl)c3O)cc12 | 10 | 6 | 99* | -4 | 7
Clc1cccc(N2CCN(CCCN3CCN(c4ccccc4)CC3)CC2)c1 | . | 0 | . | -4 | -11
O=C(NNC(=S)NC(=O)C12CC3CC(CC(C3)C1)C2)c1ccncc1 | -11 | -8 | 103* | 0 | -18
C[C@@]12C(=O)Nc3ccc(F)cc3C(=O)N1[C@H]1c3cc(Br)ccc3OC[C@@H]1[C@@H]2c1ccccc1 | 349* | 89* | . | 7 | -7
C[C@@H]1CCCCO[C@@H](CN(C)C(=O)c2ccncc2)[C@@H](C)CN([C@H](C)CO)C(=O)c2cc(N(C)C)ccc2O1 | . | -5 | . | -1 | .
CC(C)CCn1c(O)c(N=NC(=O)c2ccco2)c2ccccc21 | 553* | 8 | -10 | -6 | -20
COC(=O)C1(C)NC(c2cccc(C)c2)C2C(=O)N(c3ccccc3)C(=O)C21 (configuration not stated) | . | -8 | . | -4 | .
O=C(Nc1ccc(F)cc1F)c1ccc2ncsc2c1 | 335* | -4 | -14 | 2 | -5
CC(=O)Nc1ccc(OCC(=O)Nc2ccc(Cl)c(S(=O)(=O)N3CCOCC3)c2)cc1 | 6 | -3 | . | -5 | .
CS(=O)(=O)N1CCC(Oc2ccccc2C(=O)NC(C2CC2)C2CC2)CC1 | 834* | -6 | 1 | 0 | 21
Cc1ccc(N2NC3(CCN(C(N)=O)CC3)NC2=O)cc1 | 186 | . | 106* | . | 14
CC1=C(C(=O)OCc2ccccc2)C(c2ccccc2)NC(=O)N1 (configuration not stated) | -1 | -2 | 6 | -4 | -5
Cc1ccc2nc(-c3ccc(NC(=S)NC4CC(C)(C)NC(C)(C)C4)cc3)sc2c1 | 101 | -51 | 74* | 13 | 14
COc1ccc(C(=O)O)c(OC)n1 | 313* | -6 | 2 | -5 | -6
O=C(CN1CCCc2ccccc21)N/N=C/c1c(O)ccc2ccccc12 | -1 | 35 | 85* | 18 | -8
CCOc1ccccc1OCCCC(=O)NNC(=O)c1cc(C)oc1C | . | -8 | . | -1 | -5
CCCCCCc1cc2cc(C(=O)NCc3ccccc3)c(=N)oc2cc1O | -20 | -25 | -20 | 31* | -8
